Screening results: PubChem, National Center for Advancing Translational Sciences (NCATS)
DT40 TDP1 no CPT = qHTS for Inhibitors of human tyrosyl-DNA phosphodiesterase 1 (TDP1): qHTS in cells in absence of CPT; DT40 Tdp1-/- hTDP1 cells, no CPT, ATP luminescence, 48 h; Potency, µM (top dose mostly 46.2 µM), most hits filed as inhibitors; 15% of 420,000 active; further: nearly all actives have a fitted effect of over 55% in size
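Compound effects on proliferation are scored in DT40 Tdp1-/-;hTDP1 cells in the absence of CPT. ATP levels (CellTiter-Glo luminescence) are recorded after a ≥48 hr, 37 °C incubation.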
VP16 counter = inhibits Gal4-VP16 luciferase reporter, ROR gamma counter-screen | Drosophila S2 Gal4-VP16 UAS-luciferase, luminescence, 20 h | Potency, µM (series often up to 53.6 µM), actives largely listed as inhibitors | 3.5% of 310,000 active;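 further: Gal4-VP16 expression switched on by copper sulfate through the metallothionein promoter; nearly all actives have a fitted effect of over 50% in size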
IL1B secr inh = blocks inflammasome-driven IL-1 beta release. activity change, % at 57.5 µM. THP-1 LPS/ATP IL-1B secretion, AlphaLISA, 16 h; stronger effect = lower value. 4.7% of 360,000 active; in the data active means activity change below about -50%; inconclusive means mostly about -30% to -49%
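THP-1 cells pretreated 1 hr with compounds (up to 57.5 uM final), then stimulated with LPS (250 ng/mL final) plus ATP (1.25 mM final); secreted IL-1B measured by AlphaLISA after 16 hr, decreased signal indicating inhibition.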
RORg inh = inhibitors of mouse ROR gamma transcriptional activity | AID 2551 | 5.4% of 310,000 active | Drosophila S2 Gal4-RORgamma UAS-luciferase reporter, 20 h | Potency, µM (doses to about 53.6 µM), hits mostly inhibitors | P51450; further: nearly all actives have a fitted effect of over 60% in size
Target sequence (P51450 whole entry, looked up, the tested form may be a part): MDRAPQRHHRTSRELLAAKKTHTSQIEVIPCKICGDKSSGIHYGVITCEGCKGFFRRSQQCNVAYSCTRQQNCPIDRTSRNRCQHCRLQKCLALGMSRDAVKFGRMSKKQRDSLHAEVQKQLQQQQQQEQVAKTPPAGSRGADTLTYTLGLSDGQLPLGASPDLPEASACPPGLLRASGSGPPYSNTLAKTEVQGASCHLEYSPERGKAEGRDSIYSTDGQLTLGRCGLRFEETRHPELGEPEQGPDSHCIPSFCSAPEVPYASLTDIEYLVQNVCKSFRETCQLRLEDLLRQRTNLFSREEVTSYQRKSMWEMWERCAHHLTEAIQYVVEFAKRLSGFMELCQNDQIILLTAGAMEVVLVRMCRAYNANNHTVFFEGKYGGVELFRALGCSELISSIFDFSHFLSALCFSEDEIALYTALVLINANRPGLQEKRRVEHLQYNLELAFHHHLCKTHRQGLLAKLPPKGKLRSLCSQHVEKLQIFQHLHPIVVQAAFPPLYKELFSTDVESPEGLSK
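Stable Schneider cell line, Gal4 DNA-binding domain fused to ROR gamma, UAS-luciferase. Cmpd 1 hr RT → CuSO4 700 uM final → 20 hr RT → luciferase reagent 10 min → luminescence.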
ELG1 repair inh = ELG1-dependent DNA repair inhibition; Potency, µM (highest dose often 46.1 µM), actives largely listed as inhibitors; 2.3% of 330,000 active; HEK293T ELG1-luciferase reporter, luminescence, 16 h; DNA damage induced by 5-fluorouridine; further: nearly all actives have a fitted effect of over 55% in size
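Step one: seed 2,000 cells per well. Step two: pin-transfer compound or DMSO alongside 5-fluorouridine. Step three: incubate 16 hr, 37 °C, 5% CO2. Step four: add ONE-Glo, wait 30 min, read luminescence.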
DT40 TDP1 CPT = growth inhibition of DT40 Tdp1-/-;hTDP1 cells with camptothecin (screen for TDP1 inhibitors); chicken DT40 Tdp1-/-;hTDP1 cells + 20 nM CPT, ATP luminescence, 48 h; Potency, µM (doses to about 46.2 µM), actives largely listed as inhibitors; 12% of 420,000 active; further: nearly all actives have a fitted effect of over 55% in size
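Cell growth measured by CellTiter-Glo luminescence after a minimum 48 h, 37 C compound exposure with 20 nM CPT in Tdp1-knockout DT40 cells stably expressing hTDP1, seeded 400/well; qHTS titration format.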
Numbers stand for hits; – = inactive; ? = inconclusive; · = not tested or not shown; [ ] = dose if it differs, or a comment. Hits are enriched below; roughly 21% of the tested compounds scored in any of these assays. Unless noted, the call rests on the fitted dose curve; in most records, active means well fitted curve in the direction sought with a large enough effect; inconclusive means small, poorly fitted or top-dose-only effect, or another doubt; inactive means no such curve, though single readings can be large; an effect the other way counts as inactive or inconclusive.

SMILES | DT40 TDP1 no CPT | VP16 counter | IL1B secr inh | RORg inh | ELG1 repair inh | DT40 TDP1 CPT
CCCN(CC(=O)Nc1ccccc1C)C(=O)C1CCN(c2ncnc3sc(C)c(C)c23)CC1 | 10µM | · | – | · | 9.2µM | 21µM
COc1cccc(CNC(=O)c2ccc3c(c2)c(C)c(C)n3Cc2ccccc2)c1 | 18.4µM | · | · | · | · | 16.4µM
O=C(COC(=O)c1ccc(F)c(S(=O)(=O)N2CCOCC2)c1)NCc1ccc(Cl)cc1 | – | · | – | · | – | –
O=C(Nc1ncccn1)c1cc(-c2cccc(Br)c2)nc2ccccc12 | ? | – | ? | – | ? | ?
O=S(=O)(c1ccc(F)c(F)c1)N1CCCCCCC1 | ? | · | – | · | · | –
O=C1CC(c2c(F)cccc2Cl)C2=C(COC2=O)N1 (configuration not stated) | – | – | – | ? | – | –
O=C(Oc1ccc2c(c1)O/C(=C\c1ccncc1)C2=O)c1cccs1 | ? | – | – | ? | ? | ?
CCOc1ccccc1NC(=O)c1c(NCc2cccs2)sc2c1CCCCC2 | 21µM | · | · | · | · | ?
O/C(=C\Sc1nnc(Cc2ccccc2)o1)c1ccc(F)cc1 | – | – | – | – | – | –
CCCCN1CC(COCc2ccccc2)Oc2cccc(NCc3ccc(OC)cc3)c2S1(=O)=O (configuration not stated) | ? | · | – | · | · | ?
CCOC(=O)c1ccc(-n2c(O)c(/C=N/NC(=O)C3COc4ccccc4O3)c3ccccc3c2=O)cc1 (configuration not stated) | ? | 2.8µM | – | 2.5µM | – | ?
COc1ccc(-c2csc(NC(=O)C3CCN(c4ncnc5sc(C)c(C)c45)CC3)n2)cc1OC | 2.6µM | · | – | · | 5.2µM | 2.9µM
CCc1ccc(-n2c(N3CCN(c4cccc(Cl)c4)CC3)nc3ccccc3c2=O)cc1 | 8.2µM | · | · | · | · | 6.5µM
CCc1noc(C)c1C(=O)NNC(=O)c1ccccc1Cl | – | · | – | · | – | –
CC(C)Oc1ccc(CNC(=O)c2ccc(CN3CC(=O)N4CCCCC4C3=O)cc2)cc1 (configuration not stated) | – | · | · | · | · | –
CC(=O)N1CCN(c2ccc(NC(=O)c3ccc(Br)o3)cc2Cl)CC1 | 25.9µM | – | ? | – | ? | 16.4µM
C/C(CCc1oc2c(Br)cc(Br)cc2c1-c1ccc(C)o1)=N\O | 18µM | ? | – | – | – | 16µM
C#CCN(C[C@@H]1[C@@H](OC(=O)NC2CC2)[C@@H](OC(=O)NC2CC2)CN(C(=O)OC(C)C)N1C(=O)OC(C)C)S(=O)(=O)c1ccc(C)cc1 | 16.4µM | · | – | · | · | ?
COCCCn1c(SCC(=O)NC2CCCC2)nnc1-c1ccncc1 | – | – | – | – | – | –
NS(=O)(=O)c1cccc(NC(=O)COC(=O)CCC(=O)c2cccs2)c1 | – | · | – | · | – | –
O=C(NCCS(=O)(=O)N1CCN(c2ccc(F)cc2)CC1)c1cccc(C(F)(F)F)c1 | 18µM | · | · | · | · | ?
CCN1CCN(c2c(S(=O)(=O)c3ccc(Cl)cc3)cnc3ccccc23)CC1 | ? | · | · | · | · | 13µM
COc1ccc(CNC(=O)CN2C(=O)COc3ccccc32)c(OC)c1 | – | · | · | · | · | –
COC(=O)c1ccc(CSc2nnc(C)s2)cc1 | 10.3µM | – | – | – | ? | 11.6µM
Cc1ccc(Nc2cc(=O)n(C)c(=O)[nH]2)cc1C | ? | · | – | · | · | ?
SMILES | DT40 TDP1 no CPT | VP16 counter | IL1B secr inh | RORg inh | ELG1 repair inh | DT40 TDP1 CPT
COc1ccc(/C=C/C(=O)c2ccc(Cl)s2)cc1O | 18µM | – | – | – | ? | ?
CCOC(=O)c1c(-c2cc(OC)c(OC)c(OC)c2)csc1NC(=O)c1ccccc1 | 18µM | · | – | · | · | ?
COc1cccc(CNC(=O)CN2C(=O)CCCc3ccccc32)c1OC | – | · | · | · | · | –
CCOCCOc1nc2c(c(=O)n(C)c(=O)n2C)n1CCc1ccccc1 | 21µM | – | – | – | ? | 18µM
Cc1ccc2nc(-c3ccccc3)c(Cc3ccccn3)n2c1 | ? | · | – | · | · | ?
CCc1cccc(-n2nnc(-c3nc(-c4ccccc4Cl)no3)c2N)c1 | – | · | · | · | · | –
CC1Cc2ccccc2N1C(=O)Cn1c(=O)oc2cc(S(=O)(=O)NC3CCCC3)ccc21 (configuration not stated) | ? | – | -52.4 | – | ? | ?
COc1ccc2c(=O)c(-c3ccccc3C)c(C)oc2c1 | 13µM | – | – | – | – | ?
NC(=O)NC(=O)CN1C(=O)NC2(CCOc3ccccc32)C1=O (configuration not stated) | – | – | – | – | – | –
CCOC(=O)C(=CNc1cc(C)nn1-c1ccccc1)C(=O)OCC | 16µM | – | – | – | ? | 21µM
OCC[n+]1ccc(/C=C/c2c[nH]c3ccccc23)cc1 | 5.8µM | – | – | – | – | 6.51µM
COc1ccc(CN2CCC(Cc3ccccc3)CC2)c(C)c1C | ? | – | -77.8 | – | – | ?
CC(C)N1CCC1(C)C(=O)Nc1ccc2cn[nH]c2c1 (configuration not stated) | – | · | – | · | · | ?
COc1ccc(-c2ccnc(SCC(=O)c3ccc(Cl)cc3)n2)cc1 | ? | – | – | – | ? | –
CC(=O)c1c(O)c(C)c(O)c2c1OC1=CC(=O)/C(=C(/C)N)C(=O)C12C (configuration not stated) | 8.2µM | · | – | · | · | 14.6µM
Cc1ccc(S(=O)(=O)n2c3ccccc3c3nnc(C(=O)c4ccccc4)nc32)cc1 | · | –[10 µM] | · | –[10 µM] | · | ·
CCN(CC)S(=O)(=O)c1cccc(C(=O)NNC(=O)C2=NN(c3ccccc3)C(=O)CC2)c1 | – | – | – | – | – | –
COc1ccc(N(C(=O)c2ccc(Cl)cc2)S(=O)(=O)c2ccc(C)cc2)cc1 | 23µM | · | · | · | · | ?
